Source: PubChem BioAssay AID827 (SRMLSC, 2007)
In all, about 140,000 compounds went through this assay and about 1,700 (1.2%) were called active.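 Rule for the calls: active = viability at or below a set limit, 4 SD under the median of all tested compounds (cut at about 3.7% in these data); inactive = the rest.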 The full list was thinned out, with actives kept by preference.

assay: growth suppression of PTEN-null HCT116, primary screen, cell-based, CellTiter-Glo (AID 827); conditions: 60 h, at 10 µM, stronger effect = lower value;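 note: PTEN knockout HCT116 line with beta catenin targeted HCT116 as companion control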

Row | Structure (SMILES) | viability
1 | CN(C)CC1CCCCC1OC(=O)c1ccc(Cl)c(Cl)c1 (stereo not given) | 82.2% (inactive)
2 | O=c1[nH]c(=S)n(C2CC2)c(O)c1/C=N/N1CCOCC1 | 95.3% (inactive)
3 | Cc1cccc(-n2c(O)c(/C=N/N3CCOCC3)c(=O)[nH]c2=S)c1 | 108% (inactive)
4 | CCCCC(=O)N/N=C/c1c(O)n(CC)c(=S)n(CC)c1=O | 11.8% (inactive)
5 | CN(C)c1ccc(/C=C2\CC3C4CC=C5CC(O)CCC5(C)C4CCC3(C)C2=O)cc1 (stereo not given) | 2.86% (active)
